Bioassay records as filed in PubChem BioAssay.
The entries come from a sample that favours hits as a whole.
Cycloheximide cs – Cycloheximide Counterscreen for Small Molecule Inhibitors of Shiga Toxin; actives 12% (n = 300,000); cell reporter, cycloheximide protein synthesis inhibition counterscreen; AID 2314, 2010; max response, %; in the data active = max response mostly above about 13%, no sharp cut-off; inactive = mostly below about 14%; note: read at 38.3 µM for the half of the compounds with a filed dose; 0% is about no effect
Tb PYK inh – qHTS of Trypanosoma Brucei Inhibitors. pyruvate kinase (Trypanosoma brucei), Q57TT1. TbPYK enzyme, Kinase-Glo Plus ATP luminescence, 45 min. Potency, µM (series often up to 76.8 µM), without a hit: at the highest dose activity, negative = inhibition, most hits filed as inhibitors. actives 0.12% (n = 410,000). AID 624173, 2012; note: potency is the fitted concentration of half-maximal effect; % is set by controls: 0 for no effect and ±100 for the full control effect; nearly all actives have a fitted effect of over 50% in size
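In this concentration-response screen, enzyme-free wells defined baseline while DMSO plates tracked drift. Each reaction combined TbPYK, substrate, compound and 130 uM ADP for 45 min at room temperature. Kinase-Glo Plus luminescence gave the signal.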
Shiga inhibitor – A qHTS for Small Molecule Inhibitors of Shiga Toxin. Vero cells, Shiga toxin protein synthesis inhibition reporter. inhibition, % at 38.7 µM. actives 9.2% (n = 290,000); in the data active = inhibition mostly above about 28%, no sharp cut-off; inactive = mostly below about 43%; note: 0% is about no effect
RE007 growth inh – qHTS Assay for Inhibitors of the HIV-1 protein Vpr; S. pombe RE007 Vpr strain, BacTiter-Glo ATP luminescence, 24 h; Potency, µM (top dose mostly 92.2 µM), for the others: at the top dose activity change, negative = less growth, most hits filed as inhibitors; actives 0.21% (n = 360,000); AID 651644, 2012; active = well fitted falling curve with a large enough effect; inconclusive = small, poorly fitted or top-dose-only effect; inactive = no such curve, though single readings can be large or run the other way; note: potency is the fitted concentration of half-maximal effect; % is set by controls: 0 for no effect and ±100 for the full control effect; nearly all actives have a fitted effect of over 50% in size
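Fission yeast strain RE007, carrying one chromosomally integrated HIV-1 vpr copy, was seeded at OD 0.01 in PMG+AL medium with 23 nL pinned compound. After 24 h at 30 °C and 99% humidity, viability was read by BacTiter-Glo luminescence.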
Giardia FBPA inh – qHTS Assay for Inhibitors of Fructose-1,6-bisphosphate Aldolase from Giardia Lamblia; A8B2U2; purified Giardia FBPA; Potency, µM (series often up to 59.6 µM), without a hit: top-dose activity, negative = inhibition, usual class: inhibitors; actives 0.71% (n = 290,000); note: potency is the fitted concentration of half-maximal effect; % is set by controls: 0 for no effect and ±100 for the full control effect; nearly all actives have a fitted effect of over 55% in size
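Giardia FBPA (40 nM reagent) was preincubated 10 min at RT with compound (up to 57.5 uM final), then substrate plus GAPDH/TPI/NAD/arsenate coupling system with diaphorase/resazurin was added; resorufin fluorescence (525/598 nm) was read after 20 min.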
LmPK inh – qHTS Assay for Inhibitors of Leishmania Mexicana Pyruvate Kinase (LmPK). purified LmPK, Kinase-Glo ATP luminescence, 1 h. Potency, µM (series often up to 57.5 µM), for the others: at the highest dose activity change, negative = inhibition, most hits filed as inhibitors. actives 0.37% (n = 290,000). AID 1721, 2009; note: potency is the fitted concentration of half-maximal effect; % is set by controls: 0 for no effect and ±100 for the full control effect
Target sequence (Q27686 whole entry, looked up): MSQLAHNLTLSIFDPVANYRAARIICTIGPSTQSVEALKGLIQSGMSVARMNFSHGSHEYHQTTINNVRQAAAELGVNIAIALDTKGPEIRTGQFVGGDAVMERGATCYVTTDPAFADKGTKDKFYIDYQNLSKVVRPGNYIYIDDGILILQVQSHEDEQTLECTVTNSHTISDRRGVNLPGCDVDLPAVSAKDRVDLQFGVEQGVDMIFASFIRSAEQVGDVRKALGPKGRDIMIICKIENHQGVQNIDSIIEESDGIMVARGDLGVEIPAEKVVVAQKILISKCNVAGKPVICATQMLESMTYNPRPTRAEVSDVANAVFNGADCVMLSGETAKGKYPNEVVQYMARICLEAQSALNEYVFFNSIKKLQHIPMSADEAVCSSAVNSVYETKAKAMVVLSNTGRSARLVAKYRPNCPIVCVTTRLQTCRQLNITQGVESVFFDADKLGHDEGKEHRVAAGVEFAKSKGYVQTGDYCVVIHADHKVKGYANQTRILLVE
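In 50 mM imidazole pH 7.2 with 7 mM MgCl2, LmPK (0.1 nM) turned over PEP (0.5 mM) and ADP (0.1 mM) for 1 h at room temperature. Luciferase read-out of ATP.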
* hit, by the source's call; ? = inconclusive; · = no result shown; [ ] = remark or other dose. Unless noted, calls come from the whole dose curve; as a rule, active = well fitted curve in the direction sought with a large enough effect; inconclusive = small, poorly fitted or top-dose-only effect, or another doubt; inactive = no such curve, though single readings can be large; an effect the other way counts as inactive or inconclusive.

SMILES	Cycloheximide cs	Tb PYK inh	Shiga inhibitor	RE007 growth inh	Giardia FBPA inh	LmPK inh
COc1ccccc1N1CCN(C(=O)Nc2cccc(Cl)c2)CC1	26.5	-5.6%	27.5	18.0%	-1.7%	0.7%
CC1CC1C(=O)Nc1nc(-c2ccc(Cl)s2)cs1 (stereo not given)	37.5*	-0.6%	130.5*	11.7%	-4.1%	1.1%
COc1cccc(C(=O)NCc2ccc3c(c2)OCO3)c1OC	7.8	-1.3%	23.6	5.4%	-8.5%	-4.0%
Cc1ccc(-c2nnc(-c3ccccc3)o2)cc1	48.9*	-4.7%	48.8*	?	-1.0%	?
CC(=O)OC[C@@H]1O[C@@H](O/N=C2/C[C@@H](O)[C@@H](O)[C@@H]3[C@@H]4C(=O)N(c5cccc(Oc6ccccc6)c5)C(=O)[C@H]4CC[C@H]23)[C@H](OC(C)=O)[C@H](OC(C)=O)[C@@H]1OC(C)=O	·	·	·	·	-3.3%[12.9 µM]	·
CCc1ccc(NC(=S)Nc2cc(C(=O)O)ccc2N2CC3CC(C2)c2cccc(=O)n2C3)cc1 (stereo not given)	35.5	-1.0%	70.0*	3.2%	-9.8%	1.8%[11.5 µM]
COc1cc(/C=C/C(=O)O)cc(S(=O)(=O)N2CCc3ccccc32)c1OC	8.7	-0.9%	12.8	-16.0%	-9.0%	0.0%
CCc1ccccc1Oc1coc2cc(O)ccc2c1=O	-3.5	2.8%	-12.5	4.5%	-1.4%	-3.8%
COc1ccc(NC(=O)C(NC(=O)c2ccc(C)cc2)c2ccccc2)cc1 (stereo not given)	24.8*	1.7%	48.9*	7.0%	0.8%	0.0%
O=C(CCCc1ccccc1)c1ccc2c(c1)OCCO2	-8.7	-2.9%	-17.1	-1.8%	5.0%	?
Cc1c(NC(=O)c2ccc(Br)o2)cccc1-c1nc2ccccc2o1	·	0.4%	·	·	·	·
CCOc1ccc(CNC(=O)c2cccc(NC(=O)C3=C(C)OCCS3)c2)cc1	17.2*	0.3%	7.8	?	·	-7.5%
C(=N\NC1=Nc2cccc3cccc1c23)/c1cccnc1	40.0*	3.5%	72.2*	-1.4%	?	3.6%
COc1ccc(NC(=S)N/C(=N/CS(=O)(=O)c2ccccc2)c2ccccc2)cc1	35.2*	-5.5%	69.7*	0.3%	-13.9%	-0.7%
Cc1ccc2nc(NCc3ccccc3)c3nncn3c2c1	·	0.8%	·	·	·	·
CCC(c1nnnn1Cc1cccs1)N1CCN(c2nc3ccccc3s2)CC1 (stereo not given)	-3.0	-15.5%	12.1	-3.3%	9.1%	6.0%
Cc1cc(C(=O)COC(=O)CC2Sc3ccccc3NC2=O)c(C)n1-c1ccccc1 (stereo not given)	66.2*	-5.3%	49.7*	-9.0%	-16.6%	0.7%
Cc1sc2c(c1C)CN(C(C)(C)C)CN2C(=O)c1ccccc1	38.4*	-5.7%	91.0*	-0.4%	-1.2%	-9.2%
COc1ccccc1/C=C/C(=O)NCC(=O)N=Nc1c(O)[nH]c2ccccc12	-3.7	-1.0%	7.2	-4.1%	·	11.5%
Cc1cc(OCc2nc(-c3ccc(NC(=O)c4cccnc4)cc3)no2)ccc1Cl	-0.1	-3.5%	10.2	7.6%	-0.4%	-1.9%
CCC(C(=O)NCCc1ccccc1)n1nc(C)n2c(cc3sccc32)c1=O (stereo not given)	·	1.6%	·	·	·	·
Cc1cc(NC(=O)CCCn2c(C)c3cnn(-c4ccccc4)c(=O)c3c2C)ccc1Br	·	-0.3%	·	·	·	·
COc1ccc(COC(=O)N/N=C/c2cccs2)cc1	24.7*	12.4%	49.1*	1.0%	2.8%	2.2%
CCN(CC)C(=O)c1ccc(NC(=O)Nc2ccccc2F)cc1	16.0*	?	39.5	12.6µM*	3.3%	?
CC12CC3(C)CC(C)(C1)CC(NC(=O)N1CCCC1)(C2)C3	-3.7	1.3%	-3.2	3.55µM*	0.1%	-0.8%
SMILES	Cycloheximide cs	Tb PYK inh	Shiga inhibitor	RE007 growth inh	Giardia FBPA inh	LmPK inh
Clc1ccc(OCc2nc(-c3ccncc3)no2)c(Cl)c1	63.6*	-4.4%	122.0*	?	6.2%	0.6%
O=C(CCCc1ccccc1)c1ccccc1	46.4*	-14.8%	96.6*	9.5%	-0.1%	-10.4%
CCOC(=O)C1CCCN(c2nc3c(S(=O)(=O)c4ccc(CC)cc4)nnn3c3ccsc23)C1 (stereo not given)	·	-4.6%	·	·	·	·
COc1ccc(-n2c(C)cc(C(=O)Cn3nc(C(=O)O)c4ccccc4c3=O)c2C)cc1	26.3*	-10.7%	34.0*	-10.2%	-5.2%	6.1%
O=c1[nH]c2ccccc2cc1-c1nnn(-c2ccc(Cl)c(Cl)c2)n1	·	-5.6%	·	-3.2%	·	·
O=C(Cc1ccccc1[N+](=O)[O-])N1CCc2ccccc2C1	15.3*	-3.5%	50.6	12.2%	2.8%	8.8%
COc1cccc(C2Oc3ccccc3C3CC(c4cccs4)=NN32)c1 (stereo not given)	50.5*	-3.7%	79.4*	?	0.7%	-1.6%
COc1ccc(C2CC(c3ccccc3OC(C)=O)=NN2C(C)=O)cc1 (stereo not given)	30.3*	7.4%	48.6*	21.1%	0.1%	0.3%
C[C@@]1(C(NS(=O)(=O)c2cccc3cccnc23)c2ccc(-c3ccccc3)cc2)C[C@H]1C1CCCCC1 (stereo not given in full)	·	·	·	·	-0.1%	·
CCOC(=O)c1cnc(-c2ccccc2)nc1N(C)C	47.6*	-1.7%	120.4*	-18.4%	6.2%	-4.5%
Cn1nc(-c2ccccc2)cc1NC(=O)Nc1ccccc1F	36.3*	2.3%	57.4	-18.2%	-0.8%	1.0%
N#C[C@@H]1[C@@H]2C(=O)N(c3ccc4c(c3)OCCO4)C(=O)[C@@H]2C2c3ccccc3C=CN21 (stereo not given in full)	15.6	·	29.7*	·	?	7.1%
COc1ccc(C(=O)CC(=O)C(=O)Nc2ccc(Cl)cc2)cc1	14.2*	-0.3%	37.1	?	-7.7%	-2.0%
Cc1ccccc1C(=O)Nc1ccc(S(=O)(=O)N2CCC(c3nc4ccccc4s3)CC2)cc1	·	-2.3%	·	·	·	·
CSc1ccc(CNC(=O)c2ccc3c(c2)N(C)C(=O)C2CCCCN32)cc1 (stereo not given)	·	-2.8%	·	·	·	·
O=C(COc1ccc(F)cc1)NCC(c1ccc(Cl)cc1)N1CCCCC1 (stereo not given)	·	0.3%	·	·	·	·
COc1ccc2c(c1)CCc1c(C(=O)NCc3ccc(F)cc3)noc1-2	-1.3	2.1%	4.1	-3.3%	-9.3%	2.7%
C/C=C/c1ccccc1OCc1ccc(C(=O)O)o1	-1.2	-3.2%	-0.9	20.2%	?	-0.7%
COc1cc(OC)c(C(=O)/C=C/c2ccccc2)c(O)c1O	4.7	-2.7%	4.0	8.4%	9.9%	-9.1%
COc1ccccc1NC(=O)C(=O)NCC(c1ccc2c(c1)OCO2)N1CCN(C)CC1 (stereo not given)	·	3.5%	·	·	·	·
CCCCNc1nc(C)nc2c1nc(-c1ccccc1)n2CCN1CCCCC1	·	·	·	·	0.9%	·
